In PubChem BioAssay (Tox21):
Results filed as inconclusive are left out. Active and inactive are the calls of the source. Calls follow the shape of the dose curve; as a rule, active = well fitted curve in the direction sought with a large enough effect in the repeat runs; inconclusive = weak or mixed curves; inactive = no such curve, though single readings can be large; an effect the other way counts as inactive or inconclusive.

Legend:
[1] = A CellTox Green Cytotoxicity Assay to monitor cytotoxicity in HepG2 cells - 0 hour (AID 1224882); also: nearly all actives have a fitted effect of over 35% in size
Outline: (§1)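 Nonlytic assay: viable cells exclude the dye, so fluorescence scales with cell death. HepG2 at 600 cells/well, compounds added after 5 h, signal read across 40 h.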

[2] = A CellTox Green Cytotoxicity Assay to monitor cytotoxicity in HepG2 cells - 32 hour (AID 1224883); also: nearly all actives have a fitted effect of over 50% in size
Outline: as §1

[3] = A CellTox Green Cytotoxicity Assay to monitor cytotoxicity in HEK293 cells - 8 hour (AID 1224884); also: nearly all actives have a fitted effect of over 35% in size
Outline: (§2)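 Seeding of HEK293 cells together with cytotoxicity dye preceded a 5 h incubation at 37 C/5% CO2. Test compounds in DMSO were then added and fluorescence monitored across 40 h.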

[4] = qHTS RealTime-Glo MT Cell Viability Assay in HepG2 cells - 16 hour (AID 1224885); also: nearly all actives have a fitted effect of over 50% in size
Outline: (§3)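 Luminescence read-out: viable HepG2 cells reduce a prosubstrate to a NanoLuc substrate, giving a signal proportional to live cell number. Reads taken at 0, 8, 16, 24, 32 and 40 h of compound exposure at 37 C.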

[5] = qHTS RealTime-Glo MT Cell Viability Assay in HEK293 cells - 24 hour (AID 1224886); also: top concentration of the series differs between compounds; nearly all actives have a fitted effect of over 50% in size
Outline: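 Nonlytic real-time viability readout: viable cells convert prosubstrate to NanoLuc substrate, giving luminescence proportional to live cell number. HEK293, 600 cells/well, compound added after 5 h, continuous culture at 37 C.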

[6] = qHTS RealTime-Glo MT Cell Viability Assay in HEK293 cells - 8 hour (AID 1224887); also: top concentration of the series differs between compounds; nearly all actives have a fitted effect of over 50% in size
Outline: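 Tox21 screen in HEK293 using RealTime-Glo MT chemistry, with cells and reagent co-dispensed. Luminescence proportional to viable cell number was captured at intervals during 40 h compound exposure at 37 C.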

[7] = A CellTox Green Cytotoxicity Assay to monitor cytotoxicity in HEK293 cells - 16 hour (AID 1224888); also: nearly all actives have a fitted effect of over 35% in size
Outline: as §2

[8] = qHTS RealTime-Glo MT Cell Viability Assay in HepG2 cells - 0 hour (AID 1224889); also: nearly all actives have a fitted effect of over 50% in size
Outline: as §3

[9] = A CellTox Green Cytotoxicity Assay to monitor cytotoxicity in HepG2 cells - 8 hour (AID 1224890); also: nearly all actives have a fitted effect of over 45% in size
Outline: as §1

[10] = qHTS assay to identify small molecule antagonists of the estrogen receptor alpha (ER-alpha) signaling pathway using the BG1 cell line in the presence of 0.1 nM 17-beta-estradiol - cell viability counter screen (AID 1259241); also: nearly all actives have a fitted effect of over 40% in size
Outline: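 Measures cytotoxicity alongside the ER-alpha antagonist readout: VM7Luc4E2 cells, charcoal-stripped serum, 0.1 nM 17beta-estradiol final, 22 hr compound incubation at 37C, CellTiter-Fluor fluorescence.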
% is scaled to controls: 0 for no effect and ±100 for the full control effect.

CC(=O)N[C@@H](CC(C)C)C(=O)O
inactive: Potency [1] | Potency [2] | Potency [3] | outcome [4] | Potency [5] | Potency [6] | Potency [7] | Potency [8] | Potency [9] | Potency [10]

CCOc1ccc(OCC)c(Cl)c1
inactive: Potency [1] | Potency [2] | Potency [3] | outcome [4] | Potency [5] | Potency [6] | Potency [7] | Potency [8] | Potency [9] | Potency [10]

ClC(Cl)Cl
inactive: Potency [1] | Potency [2] | Potency [3] | outcome [4] | Potency [5] | Potency [6] | Potency [7] | Potency [8] | Potency [9] | Potency [10]

CCOC(=O)c1cc(=O)c2c(OCC(COc3cccc4oc(C(=O)OCC)cc(=O)c34)OC(=O)[C@@H](N)CCCCN)cccc2o1
inactive: Potency [1] | Potency [2] | Potency [3] | outcome [4] | Potency [5] | Potency [6] | Potency [7] | Potency [8] | Potency [9] | Potency [10]

O=C(O)c1cccc(Cl)c1Cl
inactive: Potency [1] | Potency [2] | Potency [3] | outcome [4] | Potency [5] | Potency [6] | Potency [7] | Potency [8] | Potency [9] | Potency [10]

C1CSCCS1
inactive: Potency [1] | Potency [2] | Potency [3] | outcome [4] | Potency [5] | Potency [6] | Potency [7] | Potency [8] | Potency [9] | Potency [10]

CC(C)CC(=O)OCc1ccccc1
inactive: Potency [1] | Potency [2] | Potency [3] | outcome [4] | Potency [5] | Potency [6] | Potency [7] | Potency [8] | Potency [9] | Potency [10]

CCCCCCCCCC/C=C/C#N
inactive: Potency [1] | Potency [2] | Potency [3] | outcome [4] | Potency [5] | Potency [6] | Potency [7] | Potency [8] | Potency [9] | Potency [10]

CCOC(=O)NCCC[Si](OCC)(OCC)OCC
inactive: Potency [1] | Potency [2] | Potency [3] | outcome [4] | Potency [5] | Potency [6] | Potency [7] | Potency [8] | Potency [9] | Potency [10]

Cc1c(C(=O)NCCO)[n+](=O)c2ccccc2n1[O-]
inactive: Potency [1] | Potency [2] | Potency [3] | outcome [4] | Potency [5] | Potency [6] | Potency [7] | Potency [8] | Potency [9] | Potency [10]

CCOC(=O)c1ccccc1O
inactive: Potency [1] | Potency [2] | Potency [3] | outcome [4] | Potency [5] | Potency [6] | Potency [7] | Potency [8] | Potency [9] | Potency [10]

O=c1oc2c(O)c(O)cc3c(=O)oc4c(O)c(O)cc1c4c23
inactive: cytotoxicity [1] -11.8% [at 15.8 µM] | cytotoxicity increase [2] 19.5% [at 15.8 µM] | cytotoxicity increase [3] 7.37% [at 15.8 µM] | activity change, negative = cytotoxic [4] -6.97% [at 15.8 µM] | activity change, negative = cytotoxicity [5] -7.55% [at 15.8 µM] | activity change, negative = cytotoxicity [6] -0.845% [at 15.8 µM] | activity change [7] 13% [at 15.8 µM, active compounds read high] | activity change, negative = cytotoxicity [8] 0.919% [at 15.8 µM] | cytotoxicity increase [9] -1.27% [at 15.8 µM] | activity change, negative = cytotoxicity [10] 3.69% [at 19 µM]

Cc1cn([C@@H]2O[C@H](CO)[C@@H](O)[C@@H]2F)c(=O)[nH]c1=O
inactive: Potency [1] | Potency [2] | Potency [3] | outcome [4] | Potency [5] | Potency [6] | Potency [7] | Potency [8] | Potency [9] | Potency [10]

C=CCCC=C
inactive: Potency [1] | Potency [2] | Potency [3] | outcome [4] | Potency [5] | Potency [6] | Potency [7] | Potency [8] | Potency [9] | Potency [10]

CC(C)=CCCC(C)CCOC=O (stereo not given)
inactive: Potency [1] | Potency [2] | Potency [3] | outcome [4] | Potency [5] | Potency [6] | Potency [7] | Potency [8] | Potency [9] | Potency [10]

Nc1ccc2ccccc2c1S(=O)(=O)O
inactive: Potency [1] | Potency [2] | Potency [3] | outcome [4] | Potency [5] | Potency [6] | Potency [7] | Potency [8] | Potency [9] | Potency [10]

C/C(=N\O)[C@@H](C)NCC(C)(C)CN[C@H](C)/C(C)=N/O
inactive: Potency [1] | Potency [2] | Potency [3] | outcome [4] | Potency [5] | Potency [6] | Potency [7] | Potency [8] | Potency [9] | Potency [10]

O=Cc1ccc(F)c(Br)c1
inactive: Potency [1] | Potency [2] | Potency [3] | outcome [4] | Potency [5] | Potency [6] | Potency [7] | Potency [8] | Potency [9] | Potency [10]
